Measured values as given in PubChem BioAssay (NCATS).
Results filed as inconclusive are left out. Activity calls are given as the source filed them. Unless noted, calls come from the whole dose curve; as a rule, active = well fitted curve in the direction sought with a large enough effect; inconclusive = small, poorly fitted or top-dose-only effect, or another doubt; inactive = no such curve, though single readings can be large; an effect the other way counts as inactive or inconclusive.

Legend:
[1] = target: Cytochrome P450 3A4 (Homo sapiens) (UniProt P08684); assay: qHTS Assay for Inhibitors and Substrates of Cytochrome P450 3A4 (AID 884); note: nearly all actives have a fitted effect of over 50% in size; note: potency is the fitted concentration of half-maximal effect
Summary of the method: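 20 nM human CYP3A4 with 25 uM Luciferin-PPXE (at KM) in 200 mM KPO4, preincubated 10 min with compound; NADPH regeneration started a 60 min RT reaction. Luciferin detected by luminescence, normalized to 57 uM ketoconazole as full inhibition.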

[2] = target: Cytochrome P450 3A4 (Homo sapiens) (UniProt P08684); assay: qHTS Assay for Activators of Cytochrome P450 3A4 (AID 885); note: nearly all actives have a fitted effect of over 65% in size
Summary of the method: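 Quantitative HTS format: compounds preincubated with 20nM human CYP3A4 and Luciferin-PPXE substrate at KM, reaction started by NADPH regeneration, stopped after 60 min, luciferase luminescence read 20 min later.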

[3] = Primary qHTS for inhibitors of MERS-S pseudo-typed particle cell entry (AID 1479149; calls by dose curve; note: nearly all actives have a fitted effect of over 60% in size); conditions: outcome: dose series up to 57.1 µM unless noted
AS120 = assay: qHTS profiling for inhibitors of Plasmodium falciparum proliferation (AID 504749); note: nearly all actives have a fitted effect of over 60% in size; note: potency is the fitted concentration of half-maximal effect; conditions: P. falciparum in erythrocytes, SYBR Green DNA, 72 h; series mostly up to 28.7 µM
Summary of the method: (§1)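 Parasite proliferation within erythrocytes, 72 h exposure. Endpoint: SYBR Green I fluorescence after overnight lysis at room temperature. Controls: 0.29 uM artemisinin, DMSO.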

ATS189 = assay: as above; conditions: P. falciparum in erythrocytes, SYBR Green DNA, 72 h; series mostly up to 28.7 µM
Summary of the method: as §1

CP185 = assay: as above; conditions: P. falciparum in erythrocytes, SYBR Green DNA, 72 h; series mostly up to 28.7 µM
Summary of the method: as §1

CP192 = assay: as above; conditions: P. falciparum in erythrocytes, SYBR Green DNA, 72 h; series mostly up to 28.7 µM
Summary of the method: as §1

CP194 = assay: as above; conditions: P. falciparum in erythrocytes, SYBR Green DNA, 72 h; series mostly up to 28.7 µM
Summary of the method: as §1

CP201 = assay: as above; conditions: P. falciparum in erythrocytes, SYBR Green DNA, 72 h; series mostly up to 28.7 µM
Summary of the method: as §1

CP211 = assay: as above; conditions: P. falciparum in erythrocytes, SYBR Green DNA, 72 h; series mostly up to 28.7 µM
Summary of the method: as §1

CP256 = assay: as above; conditions: P. falciparum in erythrocytes, SYBR Green DNA, 72 h; series mostly up to 28.7 µM
Summary of the method: as §1

CP286 = assay: as above; conditions: P. falciparum in erythrocytes, SYBR Green DNA, 72 h; series mostly up to 28.7 µM
Summary of the method: as §1

DIV30 = assay: as above; conditions: P. falciparum in erythrocytes, SYBR Green DNA, 72 h; series mostly up to 28.7 µM
Summary of the method: as §1

Dd2 = assay: as above; conditions: P. falciparum in erythrocytes, SYBR Green DNA, 72 h; series mostly up to 28.7 µM
Summary of the method: as §1

FAB9 = assay: as above; conditions: P. falciparum in erythrocytes, SYBR Green DNA, 72 h; series mostly up to 28.7 µM
Summary of the method: as §1

P94_40 = assay: as above; conditions: P. falciparum in erythrocytes, SYBR Green DNA, 72 h; series mostly up to 28.7 µM
Summary of the method: as §1

PC15 = assay: as above; conditions: P. falciparum in erythrocytes, SYBR Green DNA, 72 h; series mostly up to 28.7 µM
Summary of the method: as §1

TAB113 = assay: as above; conditions: P. falciparum in erythrocytes, SYBR Green DNA, 72 h; series mostly up to 28.7 µM
Summary of the method: as §1

[4] = Stat Signaling Pathway (AID 446; active = well fitted curve in either direction with a large enough effect, not every such curve was filed as active;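 note: ME-180 cervical cancer cells given 40 pM IL-6 alongside compound; SIE-controlled beta-lactamase reporter measured as 460/530 nm FRET emission ratio; % is set by controls: 0 for no effect and ±100 for the full control effect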)
Summary of the method: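 IL-6/STAT signaling read in ME-180 cells via an SIE beta-lactamase reporter. Stimulus was 40 pM IL-6 (its AC50) for 5 hrs, so both activation and inhibition register.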

[5] = target: M-phase phosphoprotein 8 (Homo sapiens) (UniProt Q99549); assay: qHTS Validation Assay for Inhibitors for MPP8 Chromodomain Interactions with Methylated Histone Tails (AID 488949);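 note: 50 nM MPP8 with 50 nM peptide preformed then compounds added for 30 min; AlphaScreen signal from MPP8 chromodomain bound to biotinylated H3K9me3 peptide; top concentration of the series differs between compounds; % is set by controls: 0 for no effect and ±100 for the full control effect; nearly all actives have a fitted effect of over 55% in size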
Summary of the method: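 50 nM MPP8 + 50 nM b-H3K9me3 peptide, PBS pH 7.4/0.01% Tween-20, 30 min RT; + cpd 30 min RT; + AlphaScreen donor/Ni-chelate acceptor beads 10 ug/mL final, 30 min dark; luminescence read.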

M-phase phosphoprotein 8 (Homo sapiens), sequence (Q99549 whole entry, looked up): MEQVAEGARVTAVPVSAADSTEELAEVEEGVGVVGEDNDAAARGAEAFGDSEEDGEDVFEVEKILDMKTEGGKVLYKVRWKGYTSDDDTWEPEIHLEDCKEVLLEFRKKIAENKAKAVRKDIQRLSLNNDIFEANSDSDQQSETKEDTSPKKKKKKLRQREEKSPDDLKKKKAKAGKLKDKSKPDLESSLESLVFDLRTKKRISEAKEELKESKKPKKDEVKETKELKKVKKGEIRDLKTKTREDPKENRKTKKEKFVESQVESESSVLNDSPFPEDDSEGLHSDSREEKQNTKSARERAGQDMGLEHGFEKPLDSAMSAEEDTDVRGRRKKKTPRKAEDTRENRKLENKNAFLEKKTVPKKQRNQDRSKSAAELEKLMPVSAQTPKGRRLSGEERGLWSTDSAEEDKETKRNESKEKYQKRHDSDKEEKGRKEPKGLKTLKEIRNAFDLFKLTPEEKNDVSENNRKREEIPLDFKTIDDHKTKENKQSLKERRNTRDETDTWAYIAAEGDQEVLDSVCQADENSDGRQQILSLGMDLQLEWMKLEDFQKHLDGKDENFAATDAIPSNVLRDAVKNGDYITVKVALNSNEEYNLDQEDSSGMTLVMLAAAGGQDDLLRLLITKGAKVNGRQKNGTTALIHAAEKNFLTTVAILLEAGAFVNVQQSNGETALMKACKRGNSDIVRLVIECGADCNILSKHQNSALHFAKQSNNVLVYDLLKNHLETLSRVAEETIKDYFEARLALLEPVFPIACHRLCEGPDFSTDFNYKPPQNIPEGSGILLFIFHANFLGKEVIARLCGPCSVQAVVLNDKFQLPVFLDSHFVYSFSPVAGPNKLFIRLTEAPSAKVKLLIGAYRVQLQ
Cytochrome P450 3A4 (Homo sapiens), sequence (P08684 whole entry, looked up): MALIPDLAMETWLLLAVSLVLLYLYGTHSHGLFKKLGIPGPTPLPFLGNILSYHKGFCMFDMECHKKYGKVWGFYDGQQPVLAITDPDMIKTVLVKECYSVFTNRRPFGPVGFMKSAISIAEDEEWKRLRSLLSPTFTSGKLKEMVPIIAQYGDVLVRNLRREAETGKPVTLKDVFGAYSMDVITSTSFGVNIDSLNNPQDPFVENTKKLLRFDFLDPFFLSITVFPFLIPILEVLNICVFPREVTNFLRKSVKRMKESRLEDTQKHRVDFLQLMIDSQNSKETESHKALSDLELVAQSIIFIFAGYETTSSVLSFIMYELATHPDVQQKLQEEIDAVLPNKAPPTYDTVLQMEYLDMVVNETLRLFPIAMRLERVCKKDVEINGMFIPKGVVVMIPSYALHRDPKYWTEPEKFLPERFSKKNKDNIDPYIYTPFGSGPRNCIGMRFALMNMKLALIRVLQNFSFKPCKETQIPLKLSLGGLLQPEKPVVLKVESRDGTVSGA

CCC1/C=C/C=CCC(C)C(O)[C@@](C)(O)C(=O)C(C)C(O)C(C)C(=O)C(C)C(O)C(C)C=CC(=O)O[C@H]2C(C)C(CC1)O[C@]1(CCC(C)C(CC(C)O)O1)C2C (some centres not stated)
active: Potency [1] 7.94 µM
inactive: Potency [2]

CC(C)(O)/C=C\C(=O)[C@](C)(O)[C@H]1[C@H](O)C[C@]2(C)[C@@H]3CC=C4[C@@H](C=C(O)C(=O)C4(C)C)[C@]3(C)C(=O)C[C@@]12C
active: Potency [1] 0.398 µM
inactive: activity change, positive = activation [2] -93.2% [at 11.4 µM]

C=C(C)[C@@H]1CCC(C)=C[C@H]1c1c(O)cc(CCCCC)cc1O
inactive: Potency [3]

Oc1ccc2c3c1O[C@H]1[C@@H](O)CC[C@@]4(O)C(C2)N(CC2CCC2)CCC314 (some centres not stated)
inactive: Potency (AS120) | Potency (ATS189) | Potency (CP185) | Potency (CP192) | Potency (CP194) | Potency (CP201) | Potency (CP211) | Potency (CP256) | Potency (CP286) | Potency (DIV30) | Potency (Dd2) | Potency (FAB9) | Potency (P94_40) | Potency (PC15) | Potency (TAB113)

NNCc1cccc(O)c1
inactive: outcome [4] | Potency [5]

CC(C)(C)NC(=O)[C@H]1CC[C@H]2[C@@H]3CC=C4C=C(C(=O)O)CC[C@]4(C)[C@H]3CC[C@]12C
inactive: Potency [3]

C#CCN(C)C(C)Cc1ccccc1 (configuration not stated)
inactive: outcome [4]

Nc1ncnc2c1ncn2[C@@H]1O[C@H](COP(=O)(O)CP(=O)(O)OP(=O)(O)O)[C@H](O)[C@H]1O
inactive: Potency [5]

COc1cc(C=C(C#N)C#N)cc(O)c1O
inactive: outcome [4]

CC(C)(O)C1C2OC(=O)C1[C@]1(O)C[C@H]3O[C@]34C(=O)O[C@H]2[C@]14C (some centres not stated) (tested in a mixture with another compound)
inactive: Potency (AS120) | Potency (ATS189) | Potency (CP185) | Potency (CP192) | Potency (CP194) | Potency (CP201) | Potency (CP211) | Potency (CP256) | Potency (CP286) | Potency (DIV30) | Potency (Dd2) | Potency (FAB9) | Potency (P94_40) | Potency (PC15) | Potency (TAB113)

CCCCN1C2CCC1CC(OC(c1ccc(F)cc1)c1ccc(F)cc1)C2 (configuration not stated)
inactive: Potency [1]

COC(F)(F)C(Cl)Cl
inactive: Potency [3]

CCN(CC)C(=O)N[C@@H]1C[C@@H]2c3cccc4[nH]cc(c34)C[C@H]2N(C)C1
inactive: Potency (FAB9) | Potency (PC15)
active: Potency (CP211) 3.38 µM | Potency (CP256) 2.24 µM | Potency (Dd2) 3.98 µM

NCC#Cc1ccccc1
inactive: outcome [4] | Potency [2] | Potency [5]

CCCN(CCC)C(=O)Cc1c(-c2ccc(Cl)cc2)nc2c(Cl)cc(Cl)cn12
inactive: outcome [4] | Potency [2]

C[N+]1(C)C2CC(OC(=O)C(CO)c3ccccc3)CC1C1OC12 (configuration not stated)
inactive: Potency [1] | Potency [5]

CC12CCC3C(CCC4=C(O)C(=O)CCC43C)C1CCC2=O (configuration not stated)
inactive: Potency [5]

CCCC[N+]1(C)C2CC(OC(=O)C(CO)c3ccccc3)CC1C1OC12 (configuration not stated)
inactive: Potency (AS120) | Potency (ATS189) | Potency (CP185) | Potency (CP192) | Potency (CP194) | Potency (CP201) | Potency (CP211) | Potency (CP256) | Potency (CP286) | Potency (DIV30) | Potency (Dd2) | Potency (FAB9) | Potency (P94_40) | Potency (PC15) | Potency (TAB113)

CNC(C)[C@@H](O)c1ccc(O)cc1 (some centres not stated)
inactive: Potency [3] | Potency (AS120) | Potency (ATS189) | Potency (CP185) | Potency (CP192) | Potency (CP194) | Potency (CP201) | Potency (CP211) | Potency (CP256) | Potency (CP286) | Potency (DIV30) | Potency (Dd2) | Potency (FAB9) | Potency (P94_40) | Potency (PC15) | Potency (TAB113)
